Laboratory results reported in PubChem BioAssay (EPA / NIEHS).
A structure can be active in one record and inactive in another. The source made the active and inactive calls. How the source made its calls: active means hit-call score of the fitted dose curve at least 0.9, where 1 is the maximum; inactive means score below 0.9.

experiment: ATG_Sox_CIS: Attagene CIS-FACTORIAL HepG2 Assay for human SRY-box transcription factor (SOX) (AID 2282960); details: HepG2 Attagene cis-factorial SOX reporter, mRNA; actives raise or lower the signal
Protocol: ATG_CIS is a cell-based, multiplexed-readout assay that uses HepG2, a human liver cell line, with measurements taken at 24 hours after chemical dosing in a 24-well plate.ATG_Sox_CIS is one of 52 assay component(s) measured or calculated from the ATG_CIS assay. It is designed to make measurements of mRNA induction, a form of inducible reporter, as detected with fluorescence intensity signals by Reverse transcription polymerase chain reaction (RT-PCR) and Capillary electrophoresis technology.Data from the assay component ATG_Sox_CIS was analyzed into 1 assay endpoint. This assay endpoint, ATG_Sox_CIS, was analyzed with bidirectional fitting relative to DMSO as the negative control and baseline of activity. Using a type of inducible reporter, measures of mRNA for gain or loss-of-signal activity can be used to understand the reporter gene at the transcription factor-level as they relate to the gene SOX1. Furthermore, this assay endpoint can be referred to as a primary readout, because this assay has produced multiple assay endpoints where this one serves a reporter gene function. To generalize the intended target to other relatable targets, this assay endpoint is annotated to the dna binding intended target family, where the subfamily is HMG box protein.
Human liver HepG2 cells are transiently transfected with multiple reporter transcription units (MRTUs) in 6-well plates using FuGene 6 reagent (Roche; 3 ml FuGene/1 mg DNA). The MRTU constructs are regulated by a cis-regulating element (promoter). […] A major difference between the CIS and TRANS system is that in CIS activities of endogenous TFs are measured, whereas the TRANS assay evaluates changes in activities of exogenous, chimeric NR-Gal4 proteins. […] At the end of 24 hour incubation, total RNA was isolated using TriZol reagent (Invitrogen). The isolated RNA is then reverse-transcribed using oligo(dT) primer and Mo-MLV reverse transcriptase (Invitrogen) with DNAse I (Ambion) treatment for 30 min. The one-tenth of the produced cDNA was amplified by PCR using Taq DNA polymerase (Invitrogen) and two reporter sequence-specific primers. The PCR products were fluorescently labeled by primer extension with 6-arboxyfluorescein (6-FAM) 5'-labeled reporter sequence-specific primer (2 min at 95 C, 20 s at 68 C and 10 min at 72 C) and these products were digested with 5U of HpaI (New England Biolabs) for 2h at 37 C. The fragments were purified using Qiaquick PCR columns (Qiagen), analyzed on an ABI 3130xL genetic analyzer (Applied Biosystems) with peak positions identified by using a set of X-rhodamine (ROX)-labeled MapMarker1000 molecular weight standards (BioVentures). The raw capillary electrophoresis data was processed using Attagraph software (Attagene).

Row | Compound | outcome | AC50
1 | O=S(=O)(O)C(F)(F)C(F)(F)C(F)(F)C(F)(F)C(F)(F)C(F)(F)C(F)(F)C(F)(F)C(F)(F)C(F)(F)F | inactive | 
2 | O=C1C=CC(=O)N1c1cccc(N2C(=O)C=CC2=O)c1 | inactive | 
3 | Cc1cc(C(C)(C)C)c(O)c(C(C)(C)C)c1 | inactive | 
4 | CCCCN(C)C | inactive | 
5 | Cn1sccc1=O |  | 154 µM (active)
6 | CCC(C)c1ccccc1O (stereo not given) | inactive | 
7 | Oc1c(Cl)ccc(Cl)c1Cl | inactive | 
8 | Cc1cncc(C)c1 | inactive | 
9 | CCCC=O | inactive | 
10 | CCCCCCCCCCCC[N+](C)(C)Cc1ccccc1 | inactive | 
11 | O=C1OC2(c3ccccc31)c1cc(I)c(O)c(I)c1Oc1c2cc(I)c(O)c1I | inactive | 
12 | O=CC(F)(F)C(F)(F)C(F)(F)C(F)F | inactive | 
13 | O=S(=O)(O)c1ccc2cc(O)ccc2c1 | inactive | 
14 | C=CC(C)(CCC=C(C)C)OC(C)=O (stereo not given) | inactive | 
15 | Oc1c(Cl)cc(Cl)cc1Sc1cc(Cl)cc(Cl)c1O | inactive | 
16 | CCOC(=O)c1nc(C(Cl)(Cl)Cl)n(-c2ccc(Cl)cc2Cl)n1 | inactive | 
17 | CCCCCCCCCCCC(=O)O | inactive | 
18 | CC1=NN(c2ccccc2)C(=O)C1 | inactive | 
19 | COC(=O)CC(C(C)=O)C(=O)OC (stereo not given) | inactive | 
20 | O=C(O)C(=O)O | inactive | 

Row | Compound | outcome | AC50
21 | c1ccc(CNc2ncnc3c2ncn3C2CCCCO2)cc1 (stereo not given) | inactive | 
22 | CCCCCCCCCCCCCCCCCC[N+](C)(C)Cc1ccccc1 |  | 12.4 µM (active)
23 | CCOC=O | inactive | 
24 | O=C(O)C(F)(F)OC(F)(F)C(F)(F)OC(F)(F)C(F)(F)OC(F)(F)C(F)(F)C(F)(F)C(F)(F)F | inactive | 37.3 µM (active)
25 | CN(CCO)S(=O)(=O)C(F)(F)C(F)(F)C(F)(F)C(F)(F)C(F)(F)C(F)(F)C(F)(F)C(F)(F)F | inactive | 
26 | C[C@]12CC[C@@H]3c4ccc(O)cc4CC[C@H]3[C@@H]1C[C@@H](O)[C@@H]2O | inactive | 
27 | O=C(F)C(F)(F)C(F)(F)C(F)(F)C(=O)F | inactive | 
28 | COc1ccccc1NC(=O)c1cc2ccccc2cc1O |  | 100 µM (active)
29 | O=C(OC(=O)C(F)(F)C(F)(F)F)C(F)(F)C(F)(F)F | inactive | 
30 | C=CC(=C)CC/C=C(\C)CCC=C(C)C | inactive | 
31 | NCc1cccc(CN)c1 | inactive | 
32 | C=CC(=O)OCC(CO)(COCC(COC(=O)C=C)(COC(=O)C=C)COC(=O)C=C)COC(=O)C=C |  | 5.94 µM (active)
33 | CCCCCCc1ccc(N)cc1 | inactive | 
34 | CC(C)C=O | inactive | 
35 | CC(C)(C)C1CCCCC1O (stereo not given) | inactive | 
36 | C[C@]12CC[C@@H]3c4ccc(O)cc4CC[C@H]3[C@@H]1CC[C@@H]2OC(=O)CCC1CCCC1 |  | 163 µM (active)
37 | CCCCCCCCCCCCCCC | inactive | 
38 | O=C(CC(=O)C(F)(F)C(F)(F)C(F)(F)F)c1cccs1 | inactive | 
39 | O=C(O)c1cccc(C(=O)O)n1 | inactive | 
